Measured values published in the supplement of paper PMC11732987, “Enantioselective OTUD7B fragment discovery through chemoproteomics screening and high-throughput optimisation” (Communications Chemistry, 2025).

How the values were obtained:
Assay in all cases: log2 ratio of Biotin-Ahx-Ub-VS probe labelling (fragment/DMSO); higher = less target engagement (more negative = stronger competition), active = hit call of the paper (q ≤ 0.05, log2 ratio ≤ -1)
Details in all cases: compound concentration: 200 uM; treatment time: 3 h
OTUD6B = target: T1, OTUD6B (UniProt Q8N6M0)
T1 sequence (whole entry): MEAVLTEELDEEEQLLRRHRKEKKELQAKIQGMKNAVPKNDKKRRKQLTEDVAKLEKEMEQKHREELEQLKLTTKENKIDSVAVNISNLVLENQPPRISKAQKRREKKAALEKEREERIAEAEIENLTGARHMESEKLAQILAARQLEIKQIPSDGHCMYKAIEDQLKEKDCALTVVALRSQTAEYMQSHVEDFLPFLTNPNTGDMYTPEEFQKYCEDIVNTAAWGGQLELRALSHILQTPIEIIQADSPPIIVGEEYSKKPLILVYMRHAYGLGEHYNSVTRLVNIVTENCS
Procedure, shortened: (§1)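 Each value is an average log2 ratio of fragment to vehicle, tested by unpaired t-test. The underlying Spectronaut label-free quantities were global-median-normalised, and only proteins with ≥2 unique peptides were included. Triplicate HEK293T lysate samples (495 µg) were exposed to fragment at 200 µM or vehicle for 3 h, then to Biotin-Ahx-Ub-VS at 0.5 µM final for 1 h, before NeutrAvidin enrichment of labelled DUBs, LysC and trypsin digestion, and diaPASEF LC-MS/MS.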

OTUD7B = target: T2, OTUD7B (UniProt Q6GQQ9)
T2 sequence (whole entry): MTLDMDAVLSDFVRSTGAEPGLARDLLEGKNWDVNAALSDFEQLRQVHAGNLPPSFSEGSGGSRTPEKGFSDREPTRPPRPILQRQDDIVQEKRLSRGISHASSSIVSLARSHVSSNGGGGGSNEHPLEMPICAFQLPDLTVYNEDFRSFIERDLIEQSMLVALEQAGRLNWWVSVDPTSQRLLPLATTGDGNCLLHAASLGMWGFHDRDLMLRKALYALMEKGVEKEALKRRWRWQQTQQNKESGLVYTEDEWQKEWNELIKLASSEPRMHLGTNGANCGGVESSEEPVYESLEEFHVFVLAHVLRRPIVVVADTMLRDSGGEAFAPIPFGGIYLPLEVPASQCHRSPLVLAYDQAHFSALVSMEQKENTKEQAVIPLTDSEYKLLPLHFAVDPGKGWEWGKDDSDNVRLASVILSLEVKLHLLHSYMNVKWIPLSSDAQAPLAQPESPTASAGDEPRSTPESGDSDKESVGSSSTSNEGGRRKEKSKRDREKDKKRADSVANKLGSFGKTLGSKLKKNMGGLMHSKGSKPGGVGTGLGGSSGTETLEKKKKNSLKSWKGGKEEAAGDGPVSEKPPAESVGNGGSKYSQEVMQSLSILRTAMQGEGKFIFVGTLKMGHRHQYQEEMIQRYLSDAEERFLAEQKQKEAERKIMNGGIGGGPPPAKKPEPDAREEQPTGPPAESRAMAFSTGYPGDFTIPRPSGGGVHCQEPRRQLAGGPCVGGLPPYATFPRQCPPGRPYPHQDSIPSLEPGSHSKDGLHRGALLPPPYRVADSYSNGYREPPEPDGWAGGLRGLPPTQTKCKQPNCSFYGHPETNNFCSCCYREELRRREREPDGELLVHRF
Procedure, shortened: as §1

PRPF8 = PRPF8 (UniProt Q6P2Q9)
Procedure, shortened: as §1

PSMD7 = target: T3, PSMD7 (UniProt P51665)
T3 sequence (whole entry): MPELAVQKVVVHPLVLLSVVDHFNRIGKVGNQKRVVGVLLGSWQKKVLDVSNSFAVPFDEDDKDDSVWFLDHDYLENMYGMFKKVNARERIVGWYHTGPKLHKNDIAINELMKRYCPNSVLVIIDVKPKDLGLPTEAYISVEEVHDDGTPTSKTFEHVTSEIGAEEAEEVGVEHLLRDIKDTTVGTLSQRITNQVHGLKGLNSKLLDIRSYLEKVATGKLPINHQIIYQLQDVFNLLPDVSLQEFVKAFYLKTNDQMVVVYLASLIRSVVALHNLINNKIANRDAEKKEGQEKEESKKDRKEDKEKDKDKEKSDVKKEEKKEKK
Procedure, shortened: as §1

UCHL1 = UCHL1 (UniProt P09936)
Procedure, shortened: as §1

UCHL3 = target: T4, UCHL3 (UniProt P15374)
T4 sequence (whole entry): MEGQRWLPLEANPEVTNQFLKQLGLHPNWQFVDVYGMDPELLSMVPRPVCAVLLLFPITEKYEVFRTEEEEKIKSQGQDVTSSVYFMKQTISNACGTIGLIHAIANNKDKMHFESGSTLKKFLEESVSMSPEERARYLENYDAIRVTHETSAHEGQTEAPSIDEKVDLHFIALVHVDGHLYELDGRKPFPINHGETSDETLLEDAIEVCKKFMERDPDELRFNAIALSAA
Procedure, shortened: as §1

UCHL5 = target: T5, UCHL5 (UniProt Q9Y5K5)
T5 sequence (whole entry): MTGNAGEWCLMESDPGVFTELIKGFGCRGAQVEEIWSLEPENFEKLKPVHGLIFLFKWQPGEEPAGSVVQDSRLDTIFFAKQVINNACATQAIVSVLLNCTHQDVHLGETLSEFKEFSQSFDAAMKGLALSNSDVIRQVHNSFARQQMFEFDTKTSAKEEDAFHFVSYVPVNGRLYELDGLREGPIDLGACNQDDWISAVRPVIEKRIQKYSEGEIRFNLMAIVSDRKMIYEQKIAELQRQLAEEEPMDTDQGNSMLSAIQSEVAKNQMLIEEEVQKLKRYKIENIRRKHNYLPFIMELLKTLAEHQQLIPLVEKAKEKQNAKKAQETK
Procedure, shortened: as §1

USP10 = USP10 (UniProt Q14694)
Procedure, shortened: as §1

USP15 = target: T6, USP15 (UniProt Q9Y4E8)
T6 sequence (whole entry): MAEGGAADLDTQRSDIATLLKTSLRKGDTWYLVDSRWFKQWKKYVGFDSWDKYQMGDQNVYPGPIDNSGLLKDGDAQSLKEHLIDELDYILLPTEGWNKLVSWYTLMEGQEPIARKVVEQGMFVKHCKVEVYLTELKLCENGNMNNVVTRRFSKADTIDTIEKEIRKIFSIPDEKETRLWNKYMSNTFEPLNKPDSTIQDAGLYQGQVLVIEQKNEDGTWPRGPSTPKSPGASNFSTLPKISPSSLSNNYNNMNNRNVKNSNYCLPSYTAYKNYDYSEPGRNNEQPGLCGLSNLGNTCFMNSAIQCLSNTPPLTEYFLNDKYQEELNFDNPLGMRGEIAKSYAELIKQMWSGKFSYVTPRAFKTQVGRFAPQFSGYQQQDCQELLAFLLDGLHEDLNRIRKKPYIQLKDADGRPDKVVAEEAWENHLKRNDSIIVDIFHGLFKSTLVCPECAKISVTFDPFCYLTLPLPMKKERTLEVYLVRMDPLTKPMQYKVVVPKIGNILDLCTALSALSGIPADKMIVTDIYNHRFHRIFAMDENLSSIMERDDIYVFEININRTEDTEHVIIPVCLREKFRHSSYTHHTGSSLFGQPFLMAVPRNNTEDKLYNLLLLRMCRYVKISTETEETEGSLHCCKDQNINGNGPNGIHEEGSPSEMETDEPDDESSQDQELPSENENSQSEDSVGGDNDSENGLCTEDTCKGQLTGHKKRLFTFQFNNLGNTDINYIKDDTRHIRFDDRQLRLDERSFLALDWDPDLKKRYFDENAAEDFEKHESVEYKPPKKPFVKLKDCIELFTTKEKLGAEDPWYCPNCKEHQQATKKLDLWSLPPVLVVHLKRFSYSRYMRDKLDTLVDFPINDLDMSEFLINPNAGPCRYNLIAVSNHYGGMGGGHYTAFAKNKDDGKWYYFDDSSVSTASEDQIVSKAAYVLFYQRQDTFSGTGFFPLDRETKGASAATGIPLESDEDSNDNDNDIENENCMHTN
Procedure, shortened: as §1

USP16 = USP16 (UniProt Q9Y5T5)
Procedure, shortened: as §1

Measured: log2 ratio of Biotin-Ahx-Ub-VS probe labelling

Sequence of UCHL1 (P09936 whole entry, looked up): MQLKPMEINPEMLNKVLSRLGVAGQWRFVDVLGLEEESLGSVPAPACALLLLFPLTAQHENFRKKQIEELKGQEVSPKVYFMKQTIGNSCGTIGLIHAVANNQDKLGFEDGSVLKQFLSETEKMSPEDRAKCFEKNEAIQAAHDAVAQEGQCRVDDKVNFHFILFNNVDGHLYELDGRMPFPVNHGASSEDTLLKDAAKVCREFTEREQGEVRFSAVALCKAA
Sequence of USP16 (Q9Y5T5 whole entry, looked up): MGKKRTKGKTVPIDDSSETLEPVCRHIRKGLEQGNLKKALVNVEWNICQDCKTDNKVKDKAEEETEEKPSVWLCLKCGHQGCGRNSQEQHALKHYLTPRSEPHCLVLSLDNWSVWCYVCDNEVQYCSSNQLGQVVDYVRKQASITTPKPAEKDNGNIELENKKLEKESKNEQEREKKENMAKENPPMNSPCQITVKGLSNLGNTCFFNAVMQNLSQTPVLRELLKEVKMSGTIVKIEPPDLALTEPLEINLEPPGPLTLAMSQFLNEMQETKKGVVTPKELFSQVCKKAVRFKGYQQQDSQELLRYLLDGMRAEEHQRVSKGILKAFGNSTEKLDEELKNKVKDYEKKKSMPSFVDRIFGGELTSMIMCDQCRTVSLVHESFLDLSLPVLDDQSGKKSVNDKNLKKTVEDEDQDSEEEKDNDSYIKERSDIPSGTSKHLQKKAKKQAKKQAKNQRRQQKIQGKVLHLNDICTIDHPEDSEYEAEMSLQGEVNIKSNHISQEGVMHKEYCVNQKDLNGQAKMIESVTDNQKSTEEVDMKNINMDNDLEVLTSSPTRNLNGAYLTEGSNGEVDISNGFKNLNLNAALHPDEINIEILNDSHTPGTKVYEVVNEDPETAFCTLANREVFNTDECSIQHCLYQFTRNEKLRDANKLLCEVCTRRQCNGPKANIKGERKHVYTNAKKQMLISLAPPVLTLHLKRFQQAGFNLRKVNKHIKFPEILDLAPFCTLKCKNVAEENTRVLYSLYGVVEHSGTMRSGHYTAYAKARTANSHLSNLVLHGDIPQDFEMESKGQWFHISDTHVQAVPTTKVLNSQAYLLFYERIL
Sequence of USP10 (Q14694 whole entry): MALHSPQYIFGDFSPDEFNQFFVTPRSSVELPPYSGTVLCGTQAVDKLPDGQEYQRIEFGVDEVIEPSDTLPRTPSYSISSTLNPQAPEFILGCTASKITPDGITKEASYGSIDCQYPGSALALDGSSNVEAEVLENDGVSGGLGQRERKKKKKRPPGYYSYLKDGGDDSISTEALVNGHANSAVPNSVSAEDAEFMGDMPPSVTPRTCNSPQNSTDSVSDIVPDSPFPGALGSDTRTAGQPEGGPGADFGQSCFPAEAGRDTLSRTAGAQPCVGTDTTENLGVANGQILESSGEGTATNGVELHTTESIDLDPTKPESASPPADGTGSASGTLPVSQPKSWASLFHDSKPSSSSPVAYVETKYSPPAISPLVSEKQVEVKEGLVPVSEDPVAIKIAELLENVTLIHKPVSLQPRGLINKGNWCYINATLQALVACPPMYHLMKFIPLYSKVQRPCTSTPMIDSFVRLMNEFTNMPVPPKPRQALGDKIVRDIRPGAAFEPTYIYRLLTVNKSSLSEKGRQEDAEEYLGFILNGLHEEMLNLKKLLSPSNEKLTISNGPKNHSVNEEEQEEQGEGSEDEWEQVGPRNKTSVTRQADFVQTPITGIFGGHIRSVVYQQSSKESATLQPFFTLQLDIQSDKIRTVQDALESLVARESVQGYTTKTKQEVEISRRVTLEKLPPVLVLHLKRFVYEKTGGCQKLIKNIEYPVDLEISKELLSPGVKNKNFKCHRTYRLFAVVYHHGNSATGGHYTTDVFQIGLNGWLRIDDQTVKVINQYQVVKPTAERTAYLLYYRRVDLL

O=C(CCl)N1CCC(=C(F)CO)C1
inactive: OTUD6B 0.0579 | OTUD7B 0.0673 | PRPF8 0.202 | PSMD7 0.0975 | UCHL3 -0.0974 | UCHL5 0.0121 | USP10 -0.107 | USP15 -0.156 | USP16 -0.506
active: UCHL1 -1.56
